# Experimental data: the supplement of paper PMC10941209
# Values without a mark were called inactive.
# Tested on: Toxoplasma gondii RH 2F1 tachyzoites (intracellular in HFF)
# Assay: parasite survival relative to DMSO control; higher = less antiparasitic activity, active = 20 or less
# Conditions: 1 µM; 72 h
# In short: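 Toxoplasma gondii RH-2F1 tachyzoites expressing β-galactosidase (5 × 10^3 per well) were used to infect HFF cells at 5 × 10^3 cells/well in 96-well plates for 3 h in D2 medium. Cells then received compound at 1 μM for 72 h at 37°C in 5% CO2, were lysed for 15 min, and were given CPRG, with absorbance at 570 nm read after 30 min. Survival denotes this signal as a percentage of DMSO-treated infected controls. Each value reflects 2 or more biological replicates.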
row,SMILES,parasite survival
1,CCc1nc2ccc(Cl)cn2c1C(=O)NCc1ccc(N2CCC(c3ccc(OC(F)(F)F)cc3)CC2)cc1,28.9%
2,NC(=O)[C@@H]1CC[C@@H]2CN1C(=O)N2OS(=O)(=O)O,39%
3,Oc1ccc(NCc2ccccc2OCc2ccccc2)cc1,39.5%
4,CC(C)c1ccc(COc2cccc(-c3cc([S+](C)[O-])c(C#N)c(=O)[nH]3)c2)cc1 (stereo not given),13.2% (active)
5,CC[C@@H]1C(=O)OC[C@@H]1Cc1cncn1C,45.1%
6,CC[C@@]1(O)C(=O)OCc2c1cc1n(c2=O)Cc2cc3c([N+](=O)[O-])cccc3nc2-1,57.5%
7,COCCn1cnc2c(O)nc(Nc3ccccc3)nc21,67%
8,Nc1nc(Nc2ccc3nc(-c4ccc(F)cc4)cc(N)c3c2)cc(-c2ccccc2)n1,4.03% (active)
9,CCCCCCCCC(CP(=O)(O)C(C)N)C(=O)O (stereo not given),62.7%
10,CC(C)/N=c1\cc2n(-c3ccc(Cl)cc3)c3ccccc3nc-2cc1Nc1ccc(Cl)cc1,4.63% (active)
11,CC(N)C12CC3CC(CC(C3)C1)C2 (stereo not given),78.3%
12,c1ccc(Cn2c(-c3ccccn3)nc3ccccc32)cc1,61.7%
13,COc1ccc(C)cc1NC(=O)c1ccc(S(=O)(=O)N2CCCCC2)cc1,60%
14,N=c1n(CCN2CCCCC2)c2ccccc2n1CC(O)COc1ccc(Cl)cc1Cl (stereo not given),10.8% (active)
15,COC(=O)Nc1nc2cc(Sc3ccccc3)ccc2[nH]1,25.4%
16,Cc1ncc([N+](=O)[O-])n1CC(O)CN1CCOCC1 (stereo not given),52.5%
17,CCc1cc(CCCOc2c(C)cc(-c3noc(C(F)(F)F)n3)cc2C)on1,55.4%
18,CC(C)(C)c1ccc(OCCn2nc(C(=O)O)c3ccccc3c2=O)cc1,45.3%
19,NC(=O)c1[nH]c2ccc(S(N)(=O)=O)cc2c1-c1ccccc1,72.1%
20,CCNC(=O)Nc1cc(-c2ccccc2)c(-c2cncc(C(=O)O)c2)cn1,33%

row,SMILES,parasite survival
1,COc1ccc2nc(-c3ccccc3)cc(O)c2c1,6.87% (active)
2,OCCC#Cc1nc(-c2ccc(F)cc2)c(-c2ccncc2)n1CCCc1ccccc1,9.3% (active)
3,O=c1cc(OCc2ccccc2)ccn1Cc1ccccc1,37%
4,OCCCCn1cnc2c(O)nc(NCc3ccc(Cl)c(Cl)c3)nc21,59.7%
5,COc1cc(C2C3=C(CC(C)(C)CC3=O)Nc3ccccc3N2C(C)=O)ccc1OCc1ccccc1 (stereo not given),56.3%
6,Nc1cc(-c2nc3ccccc3[nH]2)n[nH]c1=O,43%
7,CCc1nc2ccccn2c1C(=O)NCc1ccccc1,79.5%
8,COc1ccc2sc3c(c2c1)NC(C)CNC3=O (stereo not given),6.94% (active)
9,O=[N+]([O-])c1ccc2c(CCc3c[nH]c4ccccc34)c[nH]c2c1,43.3%
10,COc1ccc2c(c1)cc(CNC(=O)c1cc3ccccc3o1)n2CC(=O)O,64.2%
11,O=C(O)c1cc(-c2ccccc2)nc2ccccc12,67.9%
12,C[N+]1(C)CCCC(OC(=O)C(O)(c2ccccc2)c2ccccc2)C1 (stereo not given),61.6%
13,Cc1c(CN(C)C(=O)/C=C/c2cnc3c(c2)C(C)(C)C(=O)N3)oc2ccccc12,54.1%
14,C[C@H]1COc2c(N3CCN(C)CC3)c(F)cc3c(=O)c(C(=O)O)cn1c23,51.4%
15,C(=C\c1nc2ccccc2[nH]1)/c1ccc2c(c1)OCO2,22.1%
16,CCCCCCC1c2ccc(O)cc2Oc2cc(O)ccc21,25.2%
17,Cc1ccc(NC(=O)c2ccc(CN3CCN(C)CC3)cc2)cc1Nc1nccc(-c2cccnc2)n1,61%
18,C=CCN(C(=O)OCc1ccc([N+](=O)[O-])cc1)C1CCN(CC[C@](C)(CN(C)S(=O)(=O)c2ccccc2)c2ccccc2)CC1,35.5%
19,O=C1c2cccc3cccc(c23)C(=O)N1CC1CO1 (stereo not given),51.9%
20,Nc1nc(-c2ccccc2)nc2c1ncn2[C@@H]1O[C@H](COS(=O)(=O)NC(=O)c2ccccc2O)[C@@H](O)[C@H]1O,60.7%
